{"source": "PubChem BioAssay AID504834", "about": "(National Center for Advancing Translational Sciences (NCATS), 2011)", "note": "About 22,000 (6.9%) of roughly 320,000 compounds were called active. Roughly 27% stayed inconclusive and do not appear here. Shown is part of a subset that was picked to be rich in actives. A number with no mark means an inactive call. Calls follow the shape of the dose curve; as a rule, active = well fitted inhibition curve with a large enough effect; inconclusive = small, poorly fitted or top-dose-only effect, or another doubt; inactive = no such curve, though single readings can be large or run the other way."}
{"assay": "Primary qHTS for delayed death inhibitors of the malarial parasite plastid, 96 hour incubation; also: potency is read from the fitted curve at half-maximal effect; as to activity change, negative = inhibition: % is scaled to controls: 0 for no effect and ±100 for the full control effect", "details": "P. falciparum luciferase reporter growth; series mostly up to 28.7 µM; activity change, negative = inhibition: at the top concentration", "summary_of_the_method": "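Delayed-death screen, second-generation endpoint: infected erythrocytes, 2% hematocrit, 0.05% parasitemia final; 96 hours at 37 C, 5% CO2; luciferase detection reagent; luminescence decrease equals reduced growth.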", "units": {"activity change, negative = inhibition": "%"}}
{"compound": "Cn1c(CC(=O)Nc2ccc(F)cc2)nnc1SCC(=O)NC1CCCCC1", "activity change, negative = inhibition": -8.17}
{"compound": "O=C(O)/C=C\\C(=O)Nc1ccc(OCc2ccccc2)cc1", "Potency": "4.15 µM (active)"}
{"compound": "Cn1c(=O)[nH]c(=O)c2c1[nH]c(=S)n2Cc1ccccc1", "activity change, negative = inhibition": 10.9}
{"compound": "CNc1nc2c(C)cccn2c(=O)c1C=Nc1ccc(OC)cc1", "activity change, negative = inhibition": 29.5}
{"compound": "CCCOC(=O)C1=C(C)NC2=C(C(=O)C(C(=O)OC)C(C)C2)C1c1ccc(N(C)C)cc1", "note": "(stereo unspecified)", "activity change, negative = inhibition": 13.8}
{"compound": "O=C1c2cccc3cccc(c23)C(=O)N1c1cccc(O)c1", "activity change, negative = inhibition": 8.72}
{"compound": "CCOC(=O)CC(=O)CSc1nc(-c2ccccc2)cc(-c2ccc(Cl)cc2)c1C#N", "Potency": "7.38 µM (active)"}
{"compound": "CCc1noc(C)c1C(=O)Nc1nc2ccc(OC)cc2s1", "activity change, negative = inhibition": 55.7}
{"compound": "Cc1cccc(C)c1OC(=O)CSc1nnc(-c2ccccc2)o1", "activity change, negative = inhibition": -10.3}
{"compound": "CCc1cccc(C)c1NS(=O)(=O)c1c(C)nc2sccn2c1=O", "activity change, negative = inhibition": 0.376}
{"compound": "CC1=NN(C(N)=S)C(=O)C1N=Nc1cc(Cl)ccc1Cl", "note": "(stereo unspecified)", "activity change, negative = inhibition": 16.9}
{"compound": "CCCCNC(=O)N(O)C1N(/N=C/c2ccccc2O)C(=S)SC1(C)C", "note": "(stereo unspecified)", "Potency": "3.29 µM (active)"}
{"compound": "Cc1c(Cl)c([N+](=O)[O-])nn1CCCC(=O)Nc1cc(Cl)ccc1Cl", "activity change, negative = inhibition": -31.1}
{"compound": "NC(=O)CSc1nnc(NC(=O)c2ccc(Br)o2)s1", "activity change, negative = inhibition": 24.6}
{"compound": "Cc1ccc(S(=O)(=O)N(C)C)cc1NC(=O)C(C)OC(=O)c1ccc2ccccc2n1", "note": "(stereo unspecified)", "activity change, negative = inhibition": 4.57}
{"compound": "CCCCNC(=O)CCn1c(=S)[nH]c2cc3c(cc2c1=O)OCO3", "activity change, negative = inhibition": 139}
{"compound": "Cc1c(Br)c([N+](=O)[O-])nn1CC(=O)Nc1sc2c(c1C(=O)OC(C)C)CCC(C)C2", "note": "(stereo unspecified)", "activity change, negative = inhibition": 412}
{"compound": "CN(C)S(=O)(=O)c1ccc(C(=O)NCCN=C2NS(=O)(=O)c3ccccc32)cc1", "activity change, negative = inhibition": 34.3}
{"compound": "Cc1ccc(S(=O)(=O)N(CC(=O)NCCSC2CCCCC2)c2ccccc2F)cc1", "Potency": "1.65 µM (active)"}
{"compound": "COc1ccc(CC(NC(C)=O)C(=O)NC2CCN(C(=O)c3ccc(Cl)cc3)CC2)cc1", "note": "(stereo unspecified)", "activity change, negative = inhibition": 3.33}
{"compound": "OCC[C@H]1C[C@H](O)[C@@H](O)[C@]2(CCc3ccccc3O2)O1", "activity change, negative = inhibition": 0}
{"compound": "CN(C)/N=C/c1cn(-c2ccccc2)nc1-c1cccnc1", "activity change, negative = inhibition": -21.6}
{"compound": "O=C(CN1CCCCC1)Nc1ccccc1Cl", "activity change, negative = inhibition": 15.1}
{"compound": "CCC(C)(C)NC(=O)C(c1ccc(O)cc1)N(Cc1ccco1)C(=O)CCC(=O)Nc1ccccn1", "note": "(stereo unspecified)", "activity change, negative = inhibition": -2.26}
{"compound": "COc1ccc(NC(=O)CCCNC(=O)Cn2cnc3sc4c(c3c2=O)CCCC4)cc1OC", "activity change, negative = inhibition": -7.58}
{"compound": "COc1ccc(CNc2nc3c(c(=O)[nH]c(=O)n3C)n2Cc2ccccc2)cc1", "activity change, negative = inhibition": 12.3}
{"compound": "O=C(Cc1cccc2ccccc12)Nc1ccc2oc(-c3ccccc3)nc2c1", "activity change, negative = inhibition": -21.5}
{"compound": "C/C(=N\\NC(=S)NC1CCCCC1)c1ccc(C)o1", "Potency": "4.65 µM (active)"}
{"compound": "CNS(=O)(=O)c1ccc(NC(=O)Nc2ccc3c(c2)OCO3)cc1", "activity change, negative = inhibition": -11.3}
{"compound": "Cc1ccc(C)c2[nH]c(=O)c(CN(Cc3cccnc3)C(=S)NCc3ccco3)cc12", "Potency": "3.7 µM (active)"}
{"compound": "Cn1c(SCC(=O)NC2CCCCC2)nnc1-c1ccc(N)cc1", "activity change, negative = inhibition": 31.1}
{"compound": "O=C(COC(=O)c1ncc(Cl)c(Cl)c1Cl)NNC(=O)c1ccccc1", "activity change, negative = inhibition": -2.5}
{"compound": "CC(Cc1cccs1)N(Cc1ccc(Cl)cc1)C(=O)c1ccncc1", "note": "(stereo unspecified)", "Potency": "13.1 µM (active)"}
{"compound": "COc1cccc(C2Nc3cccc4cccc(c34)N2)c1", "Potency": "7.38 µM (active)"}
{"compound": "O=C(NCc1cccc(Cl)c1)C1CCC(=O)N(C2CC2)C1", "note": "(stereo unspecified)", "activity change, negative = inhibition": 35.7}
{"compound": "C=CCn1c(SCn2nnc3ccccc3c2=O)nnc1-c1ccc(Cl)cc1", "Potency": "11.7 µM (active)"}
{"compound": "Cc1ccc(C(=O)Nc2ccc3c(c2)OCO3)cc1S(=O)(=O)N1CCCCC1", "activity change, negative = inhibition": 46.5}
{"compound": "C=CCn1c(COc2ccccc2)nnc1SCC(=O)NCC(=O)OCC", "activity change, negative = inhibition": 4.6}
{"compound": "CCCN1C2CCCC1CC(NC(=O)c1cccc(OC)c1)C2", "note": "(stereo unspecified)", "activity change, negative = inhibition": 1.92}
{"compound": "COc1cc(/C=C/C(=O)O)cc(S(=O)(=O)Nc2ccccc2C(=O)NCCc2ccccc2)c1OC", "activity change, negative = inhibition": 24.5}
{"compound": "O=C(CSC(=S)N1CCOCC1)c1cc(Br)cc(Br)c1O", "activity change, negative = inhibition": 26.6}
